# According to PubChem BioAssay (NCI):
# Compounds without any hit were thinned out: in the full panel of roughly 83,000, 20% have a hit.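 The endpoint reported here, percent growth, reads 100 for growth as untreated, 0 for no net growth and -100 for all cells dead.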 Values without a mark were called inactive. Calls of active or inactive are those of the source. Rule for the calls: active = growth percent below 10; inactive = the rest.
# How the values were obtained:
# Test in all cases: NCI-60 one-dose screen, 48 h (100 = growth as untreated, 0 = no growth, -100 = all killed)
# Details in all cases: 10 µM unless noted
# SK-MEL-2 melanoma = test system: SK-MEL-2 melanoma
# EKVX NSCLC = test system: EKVX NSCLC
# SN12C renal = test system: SN12C renal
# UO-31 renal = test system: UO-31 renal
# TK-10 renal = test system: TK-10 renal
# ACHN renal = test system: ACHN renal
# CAKI-1 renal = test system: CAKI-1 renal
# A498 renal = test system: A498 renal
# CCRF-CEM leukemia = test system: CCRF-CEM leukemia
# MOLT-4 leukemia = test system: MOLT-4 leukemia
# SR leukemia = test system: SR leukemia
# OVCAR-8 ovarian = test system: OVCAR-8 ovarian
# OVCAR-5 ovarian = test system: OVCAR-5 ovarian
# OVCAR-4 ovarian = test system: OVCAR-4 ovarian
# SK-OV-3 ovarian = test system: SK-OV-3 ovarian
# OVCAR-3 ovarian = test system: OVCAR-3 ovarian
# HS 578T breast = test system: HS 578T breast
# NCI/ADR-RES ovarian = test system: NCI/ADR-RES ovarian
# RPMI-8226 leukemia = test system: RPMI-8226 leukemia
# IGROV1 ovarian = test system: IGROV1 ovarian
SMILES,growth (SK-MEL-2 melanoma),growth (EKVX NSCLC),growth (SN12C renal),growth (UO-31 renal),growth (TK-10 renal),growth (ACHN renal),growth (CAKI-1 renal),growth (A498 renal),growth (CCRF-CEM leukemia),growth (MOLT-4 leukemia),growth (SR leukemia),growth (OVCAR-8 ovarian),growth (OVCAR-5 ovarian),growth (OVCAR-4 ovarian),growth (SK-OV-3 ovarian),growth (OVCAR-3 ovarian),growth (HS 578T breast),growth (NCI/ADR-RES ovarian),growth (RPMI-8226 leukemia),growth (IGROV1 ovarian)
OC1Cc2ccccc2C1,107%,99.9%,104%,97.5%,95.9%,98.3%,103%,82.9%,98.1%,98.9%,94.6%,103%,95.4%,110%,111%,104%,96%,93.9%,,
Cc1[nH]c(=S)[nH]c(=O)c1C,107%,109%,106%,96.4%,107%,96.6%,103%,110%,96.9%,89.3%,97.9%,89.8%,101%,,106%,118%,123%,105%,115%,104%
CC(C)(C)[Si](C)(C)OCC1OC(n2cnc3c(N)ncnc32)CC1OS(C)(=O)=O (stereo not given),105%,105%,101%,86.8%,99.7%,114%,96.2%,67.6%,101%,105%,107%,98.6%,,108%,101%,104%,89.8%,103%,103%,114%
CC1(C)C2CCC1(C)C1(C2)OCCS1 (stereo not given),104%,87.4%,87.6%,90.1%,97.9%,102%,87.2%,113%,110%,99.6%,,101%,93.3%,101%,106%,109%,102%,92.4%,113%,104%
CCCCCC/C=C\CCCCCCCCCc1cc(O)cc(OC)c1O,-25.5% (active),14.5%,8.94% (active),-19.1% (active),24.3%,12.7%,-29.1% (active),-18.5% (active),-0.181% (active),2.69% (active),0.217% (active),-26.1% (active),,-19.5% (active),6.17% (active),13.6%,44.9%,-5.84% (active),-7.09% (active),-45.4% (active)
CC(=O)N(C(C)=O)c1ccc(C)cc1,106%,92.6%,96.1%,92.4%,99.1%,112%,92.7%,119%,106%,93.9%,,101%,94.2%,101%,109%,112%,110%,96.6%,115%,109%
CC1CC2C3CCC4=CC(=O)CCC4(C)C3CCC2(C)C1(O)C(=O)CO (stereo not given),99.2%,99.4%,102%,92.2%,117%,124%,94.9%,73%,90.6%,71.9%,107%,105%,104%,,102%,132%,123%,114%,77.1%,117%
Cc1ccc(C)c(CCO)c1,134%,112%,99.9%,93.7%,99.6%,107%,115%,85.8%,119%,113%,110%,98.8%,97%,,100%,101%,105%,102%,138%,115%
Nc1ncnc2c1ncn2C1OC(CO)C2OC21 (stereo not given),95.2%,105%,95.7%,100%,99%,116%,106%,85.4%,105%,111%,112%,98.7%,,109%,105%,106%,98.9%,110%,103%,111%
CCOC(=O)c1ccc(NC(C)=O)o1,99.6%,111%,95.1%,87.4%,100%,108%,103%,63%,98.8%,79.1%,79.3%,91.3%,,107%,92.1%,113%,89.6%,97.5%,103%,108%
O=c1n(CC2CO2)c(=O)n(CC2CO2)n1CC1CO1 (stereo not given),41.1%,97.4%,69.7%,51%,74.2%,22.3%,28.6%,85.2%,37.5%,19.2%,,75%,130%,85.2%,49.2%,72.7%,90.5%,65.5%,57.5%,-4.87% (active)
O=C1C=C(c2ccccc2)C(O)(c2ccccc2)C1 (stereo not given),103%,89.8%,99.7%,83.5%,99.6%,96%,89.9%,105%,100%,95.4%,,106%,93.6%,95.7%,101%,112%,109%,104%,98.1%,107%
CCN(Cc1ccc(Cl)c(Cl)c1)c1ccc2nc(N)nc(N)c2c1C,-78% (active),-56.8% (active),-75.6% (active),-82.7% (active),-84.3% (active),-95.6% (active),-67% (active),-78.2% (active),-5.59% (active),-59.5% (active),,-59.9% (active),-100% (active),-88.2% (active),-97.6% (active),-93.2% (active),-42.5% (active),-94.4% (active),-54% (active),-79% (active)
CC1(C)OC2C(CO)OC(n3ccc(=O)[nH]c3=O)C2O1 (stereo not given),96.6%,104%,90.1%,88%,87.2%,104%,101%,75.9%,101%,92.3%,,91.8%,104%,115%,99.3%,107%,91.8%,105%,103%,101%
O=C(O)C1CCCN1C(=O)OCc1ccccc1 (stereo not given),94.7%,117%,103%,80.9%,106%,109%,94.6%,108%,112%,96.2%,,94.8%,105%,122%,102%,120%,100%,105%,112%,104%
CCOC(=O)C1(N)CCCCC1,106%,97.5%,93.1%,79.6%,96.3%,104%,88.2%,173%,98.1%,107%,,107%,94.6%,121%,100%,112%,88.6%,98.7%,110%,85.4%
Oc1cc2ccccc2c(-c2c(O)c(O)cc3ccccc23)c1O,5.57% (active),35.9%,49.3%,13.7%,19.4%,23.2%,19.1%,59.1%,-12.5% (active),30.6%,,39%,51.8%,27.3%,31.7%,44.9%,33.9%,23%,-33.3% (active),-47.5% (active)
Cc1ccccc1CC(N)C(=O)O (stereo not given),109%,103%,105%,91.7%,115%,100%,96.6%,109%,110%,109%,,104%,116%,103%,104%,104%,114%,114%,109%,109%
S=c1nc2[nH]c3ccccc3c2n[nH]1,5.51% (active),66.4%,92.2%,88.6%,122%,97.2%,88.9%,95.7%,91.3%,104%,,97.4%,93.6%,102%,89.3%,88.6%,80.2%,102%,74.2%,103%
